# PI5P4Ka inh = inhibitors of human PI5P4K alpha; actives 1.2% (n = 330,000); max response, %; PI5P4Kalpha enzyme, ADP-Glo luminescence, 60 min; hits give low values; active = max response of -50% or lower; inconclusive = between -30% and -50%; inactive = -30% or higher; note: value at the top dose of about 77 µM; % is set by controls: 0 for no effect and ±100 for the full control effect
#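 PI5P4Kalpha ADP-Glo assay; 5 microM ATP final; 60 min RT reaction; HEPES pH 7.4/EGTA/CHAPS, 5% DMSO; controls lacking substrate or enzyme; luminescent end-point.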
# PI4K2A inh = PI4K2A (human) kinase inhibition. Q9BTU6. purified PI4K2A, ADP-Glo luminescence, 1 h; hits give low values. activity change, negative = inhibition, % at 76.9 µM. actives 0.13% (n = 420,000); in the data active = activity change below about -50%; inconclusive = mostly about -30% to -49%;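 note: -100% = wells without enzyme as full effect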
#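 ADP-Glo luminescence measured ADP generated by PI4K2A enzyme (4 ug/mL before mixing) with 1.2 mM PI substrate (pre-mix) and 300 microM ATP (pre-mix). Tris pH7.5 buffer with MgCl2, Triton X-100; 1 h reaction at ambient temperature.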
# Pol iota inh = DNA polymerase iota (human) inhibition. Pol iota fluorescent replication assay, 10 min. Q9UNA4. actives 1% (n = 390,000). Potency, µM (doses to about 115 µM), for inactives: at the highest dose activity, negative = inhibition, most hits filed as inhibitors; note: potency is the fitted concentration of half-maximal effect
# Target sequence (Q9UNA4 whole entry, looked up): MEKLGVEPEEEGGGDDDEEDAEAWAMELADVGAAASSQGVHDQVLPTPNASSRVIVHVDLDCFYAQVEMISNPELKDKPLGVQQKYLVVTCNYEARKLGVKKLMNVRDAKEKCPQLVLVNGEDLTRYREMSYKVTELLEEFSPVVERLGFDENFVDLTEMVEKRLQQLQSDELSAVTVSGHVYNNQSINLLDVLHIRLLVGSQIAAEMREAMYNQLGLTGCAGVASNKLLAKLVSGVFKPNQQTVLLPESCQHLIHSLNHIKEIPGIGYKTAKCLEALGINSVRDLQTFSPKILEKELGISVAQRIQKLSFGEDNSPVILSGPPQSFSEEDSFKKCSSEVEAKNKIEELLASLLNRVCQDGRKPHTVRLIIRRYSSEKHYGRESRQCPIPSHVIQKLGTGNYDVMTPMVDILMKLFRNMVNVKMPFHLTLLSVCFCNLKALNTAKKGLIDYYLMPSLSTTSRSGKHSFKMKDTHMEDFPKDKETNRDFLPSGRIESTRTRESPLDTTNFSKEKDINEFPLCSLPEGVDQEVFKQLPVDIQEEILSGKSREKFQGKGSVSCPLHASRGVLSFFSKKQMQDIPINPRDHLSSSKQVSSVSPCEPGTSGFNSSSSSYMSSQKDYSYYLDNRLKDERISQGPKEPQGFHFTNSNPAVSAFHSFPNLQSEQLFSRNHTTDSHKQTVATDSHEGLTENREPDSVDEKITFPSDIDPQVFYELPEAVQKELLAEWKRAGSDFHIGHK
#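 Pol iota at 10 nM preincubated 15 min with compounds at room temperature; reaction started with fluorescent substrate, 50 nM final. Fluorescence read kinetically at 0 and 10 min; buffer-only wells as negative control.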
# Pol kappa inh-1 = inhibitors of human DNA polymerase kappa; Q9UBT6; purified Pol kappa, fluorescent DNA synthesis assay, 10 min; Potency, µM (series often up to 107 µM), for inactives: at the highest dose activity, negative = inhibition, most hits filed as inhibitors; actives 0.53% (n = 400,000); AID 588579; note: potency is the fitted concentration of half-maximal effect; % is set by controls: 0 for no effect and ±100 for the full control effect
#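 10 nM Pol kappa preincubated 15 min at room temperature with compounds, then reaction started with substrate at 50 nM final. Fluorescence read kinetically at 0 and 10 min; buffer-only wells served as negative control.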
# Pol beta inh = blocks human DNA polymerase beta activity; Pol beta primer extension/strand displacement, fluorescence kinetic; P06746; AID 485314; Potency, µM (top dose mostly 114 µM), without a hit: top-dose activity change, negative = inhibition, actives largely listed as inhibitors; actives 1.3% (n = 340,000); note: potency is the fitted concentration of half-maximal effect; % is set by controls: 0 for no effect and ±100 for the full control effect
#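 Curves were derived by four-parameter Hill fits of normalized qHTS data. The kinetic fluorescent primer-extension read was taken at 0 and 10 min after 50 nM substrate, following a 15 min room-temperature preincubation of 10 nM enzyme with compounds.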
# Pol eta inh-1 = DNA polymerase eta (human) inhibition | Q9Y253 | recombinant Pol eta, fluorescent DNA replication assay | Potency, µM (series often up to 114 µM), without a hit: at the top dose activity change, negative = inhibition, actives largely listed as inhibitors | actives 1.2% (n = 390,000) | AID 588591; note: potency is the fitted concentration of half-maximal effect; % is set by controls: 0 for no effect and ±100 for the full control effect
#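 Fluorescent replication assay: 50 nM final substrate added after a 15 min room-temperature compound preincubation with 10 nM enzyme. Signal taken at 0 min and again at 10 min.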
# Pol kappa inh-2 = Pol kappa (human) inhibition, cherry-pick confirmation; purified Pol-kappa, fluorescent strand-displacement substrate; Potency, µM, usual class: inhibitors; actives 76% (n = 920); shares compounds with Pol eta inh-1; note: potency is the fitted concentration of half-maximal effect
# Pol eta inh-2 = Pol eta (human) inhibition, cherry-pick confirmation; shares compounds with Pol eta inh-1; Pol eta primer extension, TAMRA/BHQ fluorescence, 10 min; Potency, µM, usual class: inhibitors; actives 64% (n = 2,600); AID 720502; note: potency is the fitted concentration of half-maximal effect
# An asterisk follows results filed as active; ? = inconclusive; · = not tested or not shown; [ ] = dose if it differs, or a comment. Only some compounds are listed: those with a hit (about 2.8% of all), similar ones and a draw of the others. Unless noted, calls come from the whole dose curve; as a rule, active = well fitted inhibition curve with a large enough effect; inconclusive = small, poorly fitted or top-dose-only effect, or another doubt; inactive = no such curve, though single readings can be large or run the other way.
SMILES,PI5P4Ka inh,PI4K2A inh,Pol iota inh,Pol kappa inh-1,Pol beta inh,Pol eta inh-1,Pol eta inh-2,others
CC(C)NC(=O)N[C@@H]1C[C@@H]2O[C@@H](CO)CC[C@@H]2O[C@@H]1CCc1ccc(-c2ccccc2F)cc1,·,-1.3,·,·,·,·,·,
O=C(Nc1sc2c(c1C(=O)O)CCC2)c1ccccc1,?,-1.9,?,?,20µM*,12.6µM*,75.7*,
CC(=O)N1c2ccccc2CC1C(=O)NCc1cccc(Cl)c1 (stereo not drawn),·,1.5,23.6%,-0.8%,27.3%,-8.5%,·,
CC(=O)c1cc(-c2cc(C(F)(F)F)cc(C(F)(F)F)c2)c(=O)n2c1CCC2,·,1.9,·,·,·,·,·,
N#Cc1nc(Cc2ccccc2)oc1NCc1cccnc1,-4.2,4.8,14.1%,-2.7%,18.9%,-5.0%,·,
Cc1cccc(NC(=O)/C(=C\c2ccc([N+](=O)[O-])o2)NC(=O)c2ccc(Cl)cc2)c1,?,-1.7,?,?,10µM*,10µM*,?,
O=C1C=C(O)c2cccc3cccc1c23,2.3,-7.9,12.7%,-6.1%,-7.8%,-0.5%,·,
O=C(Nc1ccc(F)c(F)c1)c1cnn2c1NC(=C1CC1)C=C2C(F)(F)F,·,·,57.0%,-11.2%,·,·,·,
COc1ccc(NC(=O)c2oc3ccccc3c2NC(=O)Cc2cccs2)cc1,·,1.9,16.7%,-2.5%,20.6%,-17.6%,·,
O=C(O)c1cccc(S(=O)(=O)Nc2ccc3[nH]c(=O)[nH]c3c2)c1,?,-0.2,?,-22.8%,-24.7%,-1.7%,·,
CCOc1cc(/C=C2\SC(=O)N(CC(=O)Nc3ccccc3F)C2=O)cc([N+](=O)[O-])c1O,-54.8*,2.0,11.2µM*,-19.6%,-6.3%,?,·,Pol kappa inh-2=?
N#Cc1c(N)n(-c2ccccc2)c(=O)c2cc([N+](=O)[O-])ccc12,8.5,1.4,30.4%,-2.0%,48.1%,-1.8%,·,
CC(=O)[C@@]1(O)Cc2c(O)c3c(c(O)c2[C@H](O[C@H]2C[C@H](N)[C@H](O)[C@H](C)O2)C1)C(=O)c1ccccc1C3=O,·,1.7,·,·,·,·,·,
Cc1ccc(CNC(=O)CSc2nc(=O)n3ccc(C)cc3n2)cc1,?,-4.9,·,·,·,28.2µM*,?,
O=C(CCN1C(=O)/C(=C\c2cccs2)SC1=S)Nc1ccc(C(=O)O)cc1,-6.0,0.7,?,?,87.7%,56.2µM*,?,
CC(=O)Nc1ccc(-c2ccnc3c2CC(C(=O)NCc2cccc(Cl)c2)O3)cc1 (stereo not drawn),-0.2,-0.6,·,·,·,·,·,
CCn1c(SCC(=O)c2ccc(O)c(O)c2)nnc1-c1ccc(C)cc1,?,13.6,-51.3%,28.2µM*,-45.9%,10µM*,60.1*,Pol kappa inh-2=?
O=C(O)CN1C(=O)/C(=C\C(Br)=C\c2ccccc2)SC1=S,-28.5,-6.8,?,?,?,8.91µM*,23.9*,
O=C(O)/C=C\c1ccc(O)c(O)c1,·,·,·,-4.7%[12 µM],·,·,·,
O=C(CN1C(=O)S/C(=C\c2cccn2-c2ccc(C(=O)O)cc2)C1=O)Nc1ccc(F)cc1,·,·,·,·,·,·,30.1*,
CCOc1cc(C2NC(=O)NC(C)=C2C(C)=O)cc(Cl)c1OCC(=O)O (stereo not drawn),·,-2.3,?,-27.5%,?,22.4µM*,?,
Cc1cc(=O)[nH]c(Nc2cccc(F)c2)n1,-1.2,0.5,94.9%,11.8%,14.2%,-4.4%,·,
O=C1c2ccccc2C(c2nnnn2-c2ccc3c(c2)OCCO3)N1Cc1cccc(F)c1 (stereo not drawn),-1.9,-1.4,·,·,·,·,·,
O=[N+]([O-])c1ccc(C=NNc2ccc(S(=O)(=O)O)cc2)cc1,-28.8,-0.2,?,-8.8%,·,22.4µM*,47.8*,
O=C(CSc1ncccn1)NCc1ccc(F)cc1,·,1.9,2.4%,1.1%,-1.6%,-12.5%,·,
SMILES,PI5P4Ka inh,PI4K2A inh,Pol iota inh,Pol kappa inh-1,Pol beta inh,Pol eta inh-1,Pol eta inh-2,others
Cc1c(N=C2C=C(Br)C(=O)C(Br)=C2)c(=O)n(-c2ccccc2)n1C,-78.5*,0.2,3.98µM*,79.4µM*,39.8µM*,?,60.1*,
COc1ccccc1C(=O)N/C(=C/c1ccco1)C(=O)Nc1cccc(C(=O)O)c1,?,-6.4,?,44.7µM*,?,20µM*,75.7*,Pol kappa inh-2=33.6*
Cc1cc(C)cc(-n2cccc2/C=C2/C(=N)N3C(=NC2=O)SN=C3S(C)(=O)=O)c1,?,-1.1,?,-10.1%,44.7µM*,39.8µM*,?,
CCn1nc(-c2ccccc2)c(-c2ccccc2)c(C(=O)Nc2nc(C)c(C(C)=O)s2)c1=O,·,-1.9,?,3.0%,39.9%,-13.4%,·,
CCN1CCN(c2ncc3c(n2)CCN(Cc2cc(Br)cs2)C3)CC1,·,-7.3,2.5%,-12.9%[60.1 µM],-0.1%,2.3%,·,
CS(=O)(=O)C1=NSC2=NC(=O)/C(=C\c3cccn3-c3ccccc3Cl)C(=N)N21,-94.7*,-11.4,?,?,35.5µM*,39.8µM*,?,
CCCN1C(=O)/C(=C\C=C2\N(CC)c3ccccc3C2(C)C)SC1=S,0.5,2.8,?,-16.1%,-14.2%,?,·,Pol kappa inh-2=53.2*
COc1ccc(-n2nc3c(N4CCC(C(=O)NCc5cccc(C)c5)CC4)nnc(C)c3c2C)cc1,-1.0,1.1,?,-18.7%,?,-12.8%,·,
COC(=O)[C@]12C[C@H](CC(=O)NCCc3ccccc3OC)C(=O)N(Cc3cccc4ccccc34)C1=C[C@H](C1CCCC1)O[C@@H]2C,·,-14.9,·,·,·,·,·,
